# Shown are actives, neighbours in structure and some others; about 2.8% of the full set was active somewhere.
# Peg3 prom inh: Peg3 promoter-driven luciferase inhibitors, primary screen, cell-based, HeLa, luciferase luminescence. HeLa PEG-Prom luciferase reporter, overnight. inhibition, % at 20 µM. actives 1.7% (n = 360,000);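 active = inhibition of at least 50% at 20 µM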
# CF NFkB block: inhibitors of PAF-induced NF-kB signaling, primary screen, cell-based, GFP fluorescence, uHTS; inhibition, % at 5 µM; KKLEB NF-kB-GFP reporter, GFP fluorescence overnight; actives 0.86% (n = 360,000);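 active = at least 50% inhibition at 5 µM, scaled per plate between neutral and stimulator controls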;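 also: PAF is a Pseudomonas aeruginosa culture filtrate used as stimulus; plate controls were PAF-stimulated DMSO wells for no effect and unstimulated DMSO wells for full effect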
# Shn3 3UTR inh: reduction of Shn3 3'UTR firefly luciferase signal, primary screen, Schnurri-3 inhibitor project, cell-based, Clone20 osteoblasts, set 2; AID 588674, 2011; inhibition, % at 12.5 µM; Clone20 osteoblast Shn3 3'UTR firefly luciferase, 24 h; actives 0.52% (n = 360,000);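 active = mean inhibition of at least 75% with every replicate also reaching 75%; inconclusive = mean inhibition at least 75% but some replicate below; inactive = mean inhibition below 75%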;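 also: 0% = median of neutral control wells and 100% = pilot-screen positive control compound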
# KKLEB cytotox: cytotoxicity in KKLEB CF airway cells, primary screen, cytotoxicity control for CF NF-kB inhibitor project, cell-based, uHTS, fluorescence assay plates | activity change (cytotoxicity), % at 5 µM | actives 0.36% (n = 360,000) | KKLEB CF airway cells viability, ATPlite luminescence, overnight; hits give low values; cells stimulated with P. aeruginosa culture filtrate | AID 602141, 2011;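 active = corrected activity change at or below -50% at 5 µM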
# HIF-2a block: HIF-2a reporter inhibitors, primary screen, luminescence, 786-0 RCC cells; 786-0 RCC cells HIF-2a reporter, luciferase luminescence, overnight; inhibition, % at 18.8 µM; actives 0.72% (n = 360,000); AID 624352, 2012;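 active = inhibition of the luminescence signal of 40% or more relative to plate controls, in a single-dose primary screen at 18.75 µM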
# TRPM1 prom inh: inhibitors of MITF-dependent TRPM1 promoter reporter, primary screen, cell-based, SK-MEL-5, single point, luciferase. SK-MEL-5 TRPM1 promoter luciferase, 24 h. inhibition, % at 12.5 µM. AID 488899, 2010. actives 0.83% (n = 330,000);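 active = mean inhibition across replicates of 60% or more, whatever share of single replicates reaches that level; inconclusive = some that reach 60%, reason not given; inactive = mean inhibition across replicates below 60%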
# CF NFkB inh conf: inhibitors of PAF-induced NF-kB signaling, retest, confirmation, cell-based, GFP fluorescence, single concentration; KKLEB CF airway cells, overnight; shares compounds with CF NFkB block; inhibition, % at 5 µM; actives 64% (n = 1,300); in the data active = inhibition above about 40%;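 also: stimulus PAF is a Pseudomonas aeruginosa filtrate and not platelet activating factor; plate controls were DMSO wells with stimulus for no effect and unstimulated DMSO wells for full effect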
# Mdm2-MdmX confirm: retested Mdm2-MdmX interaction blockers, confirmation, cell-based, luminescence, single concentration, set 2; shares compounds with HIF-2a block; SaOS-2 split-luciferase Mdm2/MdmX complementation; inhibition, % at 8 µM; actives 99% (n = 740);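 active = mean inhibition of the luminescence signal across two replicates at or above 26 percent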
# Target sequence (O15151 whole entry, looked up): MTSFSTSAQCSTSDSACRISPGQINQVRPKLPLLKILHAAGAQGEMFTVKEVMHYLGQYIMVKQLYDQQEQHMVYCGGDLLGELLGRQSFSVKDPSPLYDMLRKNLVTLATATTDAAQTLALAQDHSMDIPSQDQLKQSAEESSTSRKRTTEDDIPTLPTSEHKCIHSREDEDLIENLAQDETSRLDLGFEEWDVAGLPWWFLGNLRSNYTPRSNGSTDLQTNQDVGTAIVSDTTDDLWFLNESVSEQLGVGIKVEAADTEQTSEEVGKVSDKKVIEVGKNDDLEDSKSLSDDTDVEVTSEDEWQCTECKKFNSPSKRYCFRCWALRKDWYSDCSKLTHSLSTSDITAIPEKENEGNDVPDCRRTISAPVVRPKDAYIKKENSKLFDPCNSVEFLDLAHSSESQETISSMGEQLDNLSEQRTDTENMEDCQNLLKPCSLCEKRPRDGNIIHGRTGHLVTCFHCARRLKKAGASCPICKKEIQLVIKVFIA
# Target sequence (Q00987 whole entry, looked up): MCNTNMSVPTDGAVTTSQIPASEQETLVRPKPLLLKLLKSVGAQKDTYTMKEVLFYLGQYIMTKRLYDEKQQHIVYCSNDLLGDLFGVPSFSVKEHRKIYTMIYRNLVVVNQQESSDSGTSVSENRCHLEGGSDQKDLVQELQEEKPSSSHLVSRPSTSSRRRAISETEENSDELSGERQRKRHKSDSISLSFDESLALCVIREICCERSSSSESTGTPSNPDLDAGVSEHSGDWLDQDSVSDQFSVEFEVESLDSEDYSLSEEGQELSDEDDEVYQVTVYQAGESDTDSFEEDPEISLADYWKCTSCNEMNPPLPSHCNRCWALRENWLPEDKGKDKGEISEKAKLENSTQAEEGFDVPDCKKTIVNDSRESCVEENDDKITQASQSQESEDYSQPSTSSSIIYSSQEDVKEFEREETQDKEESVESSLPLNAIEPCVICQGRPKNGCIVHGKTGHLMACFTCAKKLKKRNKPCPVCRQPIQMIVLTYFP
# HIF-2a inh conf: HIF-2a reporter inhibitor retest, confirmation, luminescence, 786-0 RCC cells. actives 56% (n = 1,800). inhibition, % at 18.8 µM. HIF-2a luciferase reporter luminescence, overnight. shares compounds with HIF-2a block;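 active = mean inhibition across four replicates of at least 40 percent at the single tested concentration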
# HIF-1a counter: HIF-1a luciferase reporter signal reduction – MiaPaCa-2 cells, single concentration, counter-screen for HIF-2a inhibitor project, confirmation; shares compounds with HIF-2a block; MiaPaCa-2 HIF-1a luciferase reporter, desferoxamine, overnight; inhibition, % at 18.8 µM; actives 72% (n = 1,800); AID 651589, 2012;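 active = mean inhibition of the reporter signal across four replicates at the single tested dose of 50% or more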
# An asterisk follows results filed as active; ? = inconclusive; nt = not tested or not shown.
SMILES,Peg3 prom inh,CF NFkB block,Shn3 3UTR inh,KKLEB cytotox,HIF-2a block,TRPM1 prom inh,CF NFkB inh conf,HIF-2a inh conf,HIF-1a counter,others
Cc1cc2nc(-c3ccc(SCc4ccc(C(=O)O)cc4)nc3)[nH]c2cc1C,-134,-9,-2,6,-188,-21,nt,nt,nt,
CN1CCC(N(C)C(=O)c2cc(=O)c3ccccc3o2)CC1,15,-4,-4,14,10,-1,nt,nt,nt,
FC(F)(F)c1nnc2c(Sc3ccc(Cl)cc3)nc3ccccc3n12,67*,104*,8,-17,41*,78*,101*,10,46,
O=C(Nc1ccc(N2CCN(Cc3ccccc3F)CC2)cc1)c1ccccc1[N+](=O)[O-],11,-13,21,-2,19,7,nt,nt,nt,
C=C1C(=O)O[C@@H]2[C@H]1[C@@H](OC(=O)/C(C)=C/C)C/C(C)=C\C(=O)/C=C(\C)[C@@H]2O,111*,86*,-31,-4,95*,96*,-11,73*,102*,Mdm2-MdmX confirm=103*
Cc1cccc(C)c1NS(=O)(=O)c1ccc(-c2cnc(C3CC3)o2)cc1,19,65*,29,-31,47*,74*,73*,35,51*,
CCc1ccccc1NC(=O)CN(C)C(=O)Cn1ncc(Cl)c(Cl)c1=O,107*,52*,64,-2,98*,89*,56*,37,106*,
CS(=O)(=O)c1ncc(Cl)c(C(=O)Nc2ccc(OC(F)F)cc2)n1,102*,90*,93*,-37,92*,73*,88*,98*,100*,Mdm2-MdmX confirm=103*
COc1ccc2[nH]c(=O)c3c(c2c1)OC(C)(C)C=C3,37,86*,25,-7,22,21,98*,nt,nt,Mdm2-MdmX confirm=98*
CCNC(=O)C1CCCN(C(=O)c2cccc(OC(F)(F)F)c2)CC1 (stereo not drawn),4,7,-7,14,6,nt,nt,nt,nt,
C=CCNC(=S)Nc1cc(S(=O)(=O)N2CCOCC2)ccc1-n1cncn1,15,-2,-14,7,9,9,nt,nt,nt,
CC(Sc1nnc(COc2ccc(Cl)cc2)o1)C(=O)Nc1ccc(N2CCOCC2)cc1 (stereo not drawn),4,-39,5,3,-8,-10,nt,nt,nt,
Cc1ccc2nsnc2c1NC(=O)Cc1ccc(Cl)cc1,-1,6,16,4,2,-5,nt,nt,nt,
Cc1ccc2[nH]cc(C(=O)CCl)c2c1,108*,60*,1,-19,16,48,86*,nt,nt,Mdm2-MdmX confirm=103*
COCCN1C(=O)Cc2c1nc(N)c1c(N)nc(N3CCN(c4ccc(F)cc4)CC3)c(C#N)c21,24,-13,-1,9,11,1,nt,nt,nt,
CCOC(=O)c1cnc(Nc2nc3ccccc3o2)nc1CSc1nnc(C)s1,-69,-12,-29,8,-112,-17,nt,nt,nt,
C=C1C(=O)OC2CC1C(OC(C)=O)CC(C)=CCCC(C)=CCCC2(C)O (stereo not drawn),99*,94*,94*,-44,92*,nt,32,92*,104*,
Oc1ccccc1N=Nc1nc(-c2ccccc2)c(-c2ccccc2)[nH]1,49,81*,88*,2,17,80*,nt,nt,nt,Mdm2-MdmX confirm=87*
CC(OC(=O)c1cccc(-n2cnnn2)c1)c1nc2ccccc2c(=O)[nH]1 (stereo not drawn),8,6,-8,-13,11,-1,nt,nt,nt,
Cc1cccc(CS(=O)(=O)c2ncc(Cl)c(C(=O)NCc3ccccc3)n2)c1,97*,86*,95*,-26,69*,87*,82*,69*,62*,
CC(C)Cc1nnc(NC(=O)CCC(=O)NCCc2ccc(Cl)cc2)s1,0,-9,13,-2,6,6,nt,nt,nt,
O=C(N/N=C\c1c(O)ccc2ccccc12)c1ccc(S(=O)(=O)N2CCCCC2)cc1,64*,9,89*,-35,29,76*,nt,nt,nt,Mdm2-MdmX confirm=87*
COc1ccc(C2=CC(=O)N(Nc3ccccc3)C2=O)cc1,40,29,12,2,34,nt,nt,nt,nt,
NC(CCc1ccccc1)c1csc(Nc2ccccn2)n1 (stereo not drawn),25,-11,-16,-11,1,nt,nt,nt,nt,
CCOC(=O)c1cnc(-n2nc(C)cc2C)nc1NCCc1ccccc1,6,-22,46,-25,-44,-3,nt,nt,nt,
SMILES,Peg3 prom inh,CF NFkB block,Shn3 3UTR inh,KKLEB cytotox,HIF-2a block,TRPM1 prom inh,CF NFkB inh conf,HIF-2a inh conf,HIF-1a counter,others
COc1cccc(OC)c1C1=CC(=O)C[C@H](c2ccc3c(c2)OCO3)C1,19,-7,0,4,0,2,nt,nt,nt,
Cn1c(Sc2ccc(Cl)cc2)c(C=O)c2ccccc21,54*,76*,7,-29,26,19,81*,nt,nt,Mdm2-MdmX confirm=92*
CC(=O)c1ccc(Nc2nc(C(N)CC(C)C)cs2)cc1 (stereo not drawn),4,11,22,0,9,nt,nt,nt,nt,
O=C(Cn1ncc(Cl)c(Cl)c1=O)Nc1ccc2c(c1)OCO2,96*,64*,66,-36,95*,79*,4,-2,104*,Mdm2-MdmX confirm=103*
CCOc1ccc2nc(C)cc(Nc3ccc4c(c3)OCCO4)c2c1,88*,-29,17,-1,45*,32,nt,-3,33,
CN(CC(=O)Nc1ccc(Cl)c(C(F)(F)F)c1)C(=O)C1CC(=O)N(C2CCCC2)C1 (stereo not drawn),16,31,5,-9,12,-11,nt,nt,nt,
CCOC(=O)C1CCCN(C(=O)c2cc(C#N)cs2)CC1 (stereo not drawn),1,-4,-12,2,3,nt,nt,nt,nt,
CCOC(=O)C(=Cc1ccc(-n2cncn2)cc1)C(=O)OCC,104*,75*,7,-8,94*,41,22,90*,106*,
